# Measurements taken from PMC7862700, “An all-to-all approach to the identification of sequence-specific readers for epigenetic DNA modifications on cytosine”.
# Tests used:
# Experiment in all cases: DAPPL (digital affinity profiling via proximity ligation, sequencing); 10 mM Tris-HCl pH 7.5, 50 mM NaCl, 1 mM DTT, 4% glycerol, room temperature, 30 min; GST-TFs on glutathione beads, 16-mer random dsDNA library, 0.1% formaldehyde crosslink after washing; high values mean tight binding
# FEV = biological target: T1, FEV (Homo sapiens, UniProt Q99581 1-238); conditions: protein: recombinant; tags: N-terminal GST; dsDNA, one strand shown
# T1 sequence: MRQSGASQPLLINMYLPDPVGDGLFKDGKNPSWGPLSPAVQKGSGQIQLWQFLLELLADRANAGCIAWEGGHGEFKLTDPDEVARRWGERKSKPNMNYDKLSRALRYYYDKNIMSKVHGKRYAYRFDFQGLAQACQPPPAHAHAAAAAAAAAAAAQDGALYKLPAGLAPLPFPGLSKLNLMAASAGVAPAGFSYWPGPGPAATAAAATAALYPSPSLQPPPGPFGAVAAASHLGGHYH
# Outline: (§1)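 Each value of binding signal is a hexamer's read frequency for a factor divided by the same hexamer's frequency in the tag-only sample. Barcoded, bead-captured GST fusions of human transcription factors made in yeast were pooled with that sample and incubated with 200 nmole of a random double-stranded 16-mer DNA library in Tris/NaCl/DTT/glycerol buffer at room temperature for 30 min. Washing, 0.1% formaldehyde crosslinking, proximity ligation, PCR and Illumina NextSeq500 sequencing followed.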
# ETV5 = ETV5 (Homo sapiens, UniProt P41161 1-510); conditions: protein: recombinant; tags: N-terminal GST; dsDNA, one strand shown
# Outline: as §1
# HSF1 = HSF1 (Homo sapiens, UniProt Q00613 1-529); conditions: protein: recombinant; tags: N-terminal GST; chain copies: 3; dsDNA, one strand shown
# Outline: as §1
# SPIC = biological target: T2, SPIC (Homo sapiens, UniProt Q8N5J4 1-248); conditions: protein: recombinant; tags: N-terminal GST; dsDNA, one strand shown
# T2 sequence: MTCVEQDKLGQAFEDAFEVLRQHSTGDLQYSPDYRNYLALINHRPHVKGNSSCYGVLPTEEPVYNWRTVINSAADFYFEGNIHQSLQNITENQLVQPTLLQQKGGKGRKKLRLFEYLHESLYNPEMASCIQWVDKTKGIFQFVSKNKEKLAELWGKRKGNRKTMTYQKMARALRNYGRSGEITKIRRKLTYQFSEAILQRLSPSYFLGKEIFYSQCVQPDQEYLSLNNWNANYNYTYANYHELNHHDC
# Outline: as §1
# ELF4 = ELF4 (Homo sapiens, UniProt Q99607 1-663); conditions: protein: recombinant; tags: N-terminal GST; dsDNA, one strand shown
# Outline: as §1
# ELK4 = biological target: T3, ELK4 (Homo sapiens, UniProt P28324-2 1-405); conditions: protein: recombinant; tags: N-terminal GST; dsDNA, one strand shown
# T3 sequence: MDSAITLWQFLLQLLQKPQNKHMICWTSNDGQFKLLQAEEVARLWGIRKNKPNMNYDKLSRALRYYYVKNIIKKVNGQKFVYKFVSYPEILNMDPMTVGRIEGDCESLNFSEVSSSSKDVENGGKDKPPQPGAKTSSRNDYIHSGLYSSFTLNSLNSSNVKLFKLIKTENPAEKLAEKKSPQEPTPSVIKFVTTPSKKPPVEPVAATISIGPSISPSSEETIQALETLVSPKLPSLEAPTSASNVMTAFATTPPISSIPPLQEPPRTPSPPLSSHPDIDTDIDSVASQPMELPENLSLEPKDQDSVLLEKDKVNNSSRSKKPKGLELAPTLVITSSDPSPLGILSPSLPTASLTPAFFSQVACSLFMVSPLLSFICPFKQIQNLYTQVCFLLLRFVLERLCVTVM
# Outline: as §1
# ETV2 = biological target: T4, ETV2 (Homo sapiens, UniProt O00321 1-342); conditions: protein: recombinant; tags: N-terminal GST; dsDNA, one strand shown
# T4 sequence: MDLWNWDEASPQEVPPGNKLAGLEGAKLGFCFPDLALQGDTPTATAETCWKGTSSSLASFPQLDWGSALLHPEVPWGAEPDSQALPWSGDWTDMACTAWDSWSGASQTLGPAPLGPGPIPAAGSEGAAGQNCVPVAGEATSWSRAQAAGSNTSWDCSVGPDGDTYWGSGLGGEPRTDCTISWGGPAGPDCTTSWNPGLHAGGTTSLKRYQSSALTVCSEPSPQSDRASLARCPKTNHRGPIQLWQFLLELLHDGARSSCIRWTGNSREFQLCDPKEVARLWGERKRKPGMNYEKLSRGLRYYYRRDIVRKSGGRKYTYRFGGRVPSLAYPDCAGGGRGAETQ
# Outline: as §1
# ELF3 = biological target: T5, ELF3 (Homo sapiens, UniProt P78545 1-371); conditions: protein: recombinant; tags: N-terminal GST; dsDNA, one strand shown
# T5 sequence: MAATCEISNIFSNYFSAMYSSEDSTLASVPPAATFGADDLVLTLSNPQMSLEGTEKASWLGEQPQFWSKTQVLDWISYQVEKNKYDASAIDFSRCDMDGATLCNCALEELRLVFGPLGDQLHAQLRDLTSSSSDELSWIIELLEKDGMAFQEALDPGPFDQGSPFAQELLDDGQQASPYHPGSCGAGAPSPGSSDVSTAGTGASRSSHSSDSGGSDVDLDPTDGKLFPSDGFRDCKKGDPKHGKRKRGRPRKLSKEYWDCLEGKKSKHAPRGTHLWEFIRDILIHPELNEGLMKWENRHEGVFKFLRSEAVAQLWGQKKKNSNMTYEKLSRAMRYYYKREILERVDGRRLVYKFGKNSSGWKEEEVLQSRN
# Outline: as §1
# CRX = CRX (Homo sapiens, UniProt O43186 1-299); conditions: protein: recombinant; tags: N-terminal GST; dsDNA, one strand shown
# Outline: as §1
# ETV1 = ETV1 (Homo sapiens, UniProt P50549 1-477); conditions: protein: recombinant; tags: N-terminal GST; dsDNA, one strand shown
# Outline: as §1
# Sequence of ETV5 (P41161 whole entry): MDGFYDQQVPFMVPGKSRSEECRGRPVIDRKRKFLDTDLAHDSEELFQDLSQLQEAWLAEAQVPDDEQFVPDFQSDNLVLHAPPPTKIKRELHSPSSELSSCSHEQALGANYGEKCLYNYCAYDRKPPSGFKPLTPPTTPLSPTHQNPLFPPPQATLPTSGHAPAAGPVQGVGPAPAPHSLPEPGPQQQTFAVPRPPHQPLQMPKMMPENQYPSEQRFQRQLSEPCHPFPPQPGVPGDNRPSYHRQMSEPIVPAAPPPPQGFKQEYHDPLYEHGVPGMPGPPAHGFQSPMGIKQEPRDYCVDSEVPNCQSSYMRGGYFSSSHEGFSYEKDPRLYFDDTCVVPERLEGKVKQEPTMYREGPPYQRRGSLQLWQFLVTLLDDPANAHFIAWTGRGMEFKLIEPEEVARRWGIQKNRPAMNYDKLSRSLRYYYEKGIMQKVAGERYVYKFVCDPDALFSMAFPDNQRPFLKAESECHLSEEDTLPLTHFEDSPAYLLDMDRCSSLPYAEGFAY
# Sequence of ETV1 (P50549 whole entry): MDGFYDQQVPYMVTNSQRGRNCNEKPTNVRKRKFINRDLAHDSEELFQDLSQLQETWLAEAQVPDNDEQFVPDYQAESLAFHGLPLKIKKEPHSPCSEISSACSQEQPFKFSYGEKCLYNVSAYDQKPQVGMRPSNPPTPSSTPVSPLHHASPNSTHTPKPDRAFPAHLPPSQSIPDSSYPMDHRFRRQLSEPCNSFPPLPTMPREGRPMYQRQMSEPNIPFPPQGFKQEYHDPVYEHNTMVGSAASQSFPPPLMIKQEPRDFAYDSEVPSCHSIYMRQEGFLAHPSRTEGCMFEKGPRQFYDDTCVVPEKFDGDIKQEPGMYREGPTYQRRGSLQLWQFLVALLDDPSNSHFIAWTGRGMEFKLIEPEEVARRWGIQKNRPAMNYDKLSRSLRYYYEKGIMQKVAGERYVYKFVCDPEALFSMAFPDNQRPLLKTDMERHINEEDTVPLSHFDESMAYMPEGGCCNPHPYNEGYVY
# Sequence of HSF1 (Q00613 whole entry): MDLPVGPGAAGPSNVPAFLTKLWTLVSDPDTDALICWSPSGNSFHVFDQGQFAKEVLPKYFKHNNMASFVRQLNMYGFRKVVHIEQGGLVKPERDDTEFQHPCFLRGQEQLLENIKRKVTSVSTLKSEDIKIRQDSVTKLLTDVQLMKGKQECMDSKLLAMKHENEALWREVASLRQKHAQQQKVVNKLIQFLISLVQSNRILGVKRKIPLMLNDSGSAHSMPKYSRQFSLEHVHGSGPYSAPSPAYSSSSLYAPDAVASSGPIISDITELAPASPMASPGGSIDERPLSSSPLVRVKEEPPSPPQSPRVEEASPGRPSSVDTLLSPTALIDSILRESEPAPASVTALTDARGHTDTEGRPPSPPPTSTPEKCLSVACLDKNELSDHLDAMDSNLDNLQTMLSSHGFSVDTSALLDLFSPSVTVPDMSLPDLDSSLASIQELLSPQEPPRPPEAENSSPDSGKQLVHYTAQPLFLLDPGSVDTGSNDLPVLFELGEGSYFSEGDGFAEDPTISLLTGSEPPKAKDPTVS
# Sequence of ELF4 (Q99607 whole entry): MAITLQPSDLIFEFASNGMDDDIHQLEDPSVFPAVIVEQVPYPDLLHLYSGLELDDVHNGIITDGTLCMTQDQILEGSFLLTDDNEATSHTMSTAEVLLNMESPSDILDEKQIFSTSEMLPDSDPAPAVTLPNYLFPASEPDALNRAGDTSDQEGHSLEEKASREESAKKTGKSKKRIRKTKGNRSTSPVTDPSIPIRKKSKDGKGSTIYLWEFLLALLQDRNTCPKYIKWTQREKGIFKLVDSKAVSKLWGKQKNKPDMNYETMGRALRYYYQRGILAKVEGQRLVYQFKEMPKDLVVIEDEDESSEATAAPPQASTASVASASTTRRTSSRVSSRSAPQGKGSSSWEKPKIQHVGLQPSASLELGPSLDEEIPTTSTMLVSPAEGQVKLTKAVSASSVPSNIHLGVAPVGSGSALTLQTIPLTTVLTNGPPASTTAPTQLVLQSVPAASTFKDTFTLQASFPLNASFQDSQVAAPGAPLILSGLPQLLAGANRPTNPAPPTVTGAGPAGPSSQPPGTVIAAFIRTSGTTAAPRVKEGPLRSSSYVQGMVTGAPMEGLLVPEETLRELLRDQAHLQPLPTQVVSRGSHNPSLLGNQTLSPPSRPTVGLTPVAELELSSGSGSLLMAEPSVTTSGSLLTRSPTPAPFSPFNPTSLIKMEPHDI
# Sequence of CRX (O43186 whole entry): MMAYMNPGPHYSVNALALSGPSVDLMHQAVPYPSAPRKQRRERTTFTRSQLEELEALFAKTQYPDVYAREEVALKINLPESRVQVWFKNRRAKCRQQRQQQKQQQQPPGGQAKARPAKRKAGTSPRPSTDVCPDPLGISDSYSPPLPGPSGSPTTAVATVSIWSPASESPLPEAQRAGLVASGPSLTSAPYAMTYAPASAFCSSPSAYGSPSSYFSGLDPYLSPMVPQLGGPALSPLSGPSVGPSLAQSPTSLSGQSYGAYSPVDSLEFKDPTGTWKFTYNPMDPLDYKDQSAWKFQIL
Sequence,binding signal (FEV),binding signal (ETV5),binding signal (HSF1),binding signal (SPIC),binding signal (ELF4),binding signal (ELK4),binding signal (ETV2),binding signal (ELF3),binding signal (CRX),binding signal (ETV1)
GCTTAC,"1.15 fold enrichment (6-mer frequency, TF over GST control)","1.12 fold enrichment (6-mer frequency, TF over GST control)","1.44 fold enrichment (6-mer frequency, TF over GST control)","1.21 fold enrichment (6-mer frequency, TF over GST control)","1.1 fold enrichment (6-mer frequency, TF over GST control)","1.1 fold enrichment (6-mer frequency, TF over GST control)","1.22 fold enrichment (6-mer frequency, TF over GST control)","1.4 fold enrichment (6-mer frequency, TF over GST control)","2.01 fold enrichment (6-mer frequency, TF over GST control)","1.22 fold enrichment (6-mer frequency, TF over GST control)"
CCCCAT,"1.2 fold enrichment (6-mer frequency, TF over GST control)","1.34 fold enrichment (6-mer frequency, TF over GST control)","1.1 fold enrichment (6-mer frequency, TF over GST control)","1.41 fold enrichment (6-mer frequency, TF over GST control)","1.34 fold enrichment (6-mer frequency, TF over GST control)","1.22 fold enrichment (6-mer frequency, TF over GST control)","1.52 fold enrichment (6-mer frequency, TF over GST control)","1.16 fold enrichment (6-mer frequency, TF over GST control)","1.15 fold enrichment (6-mer frequency, TF over GST control)","1.37 fold enrichment (6-mer frequency, TF over GST control)"
TTTCCG,"5.31 fold enrichment (6-mer frequency, TF over GST control)","4.02 fold enrichment (6-mer frequency, TF over GST control)","1.48 fold enrichment (6-mer frequency, TF over GST control)","3.86 fold enrichment (6-mer frequency, TF over GST control)","3.35 fold enrichment (6-mer frequency, TF over GST control)","2.97 fold enrichment (6-mer frequency, TF over GST control)","3.65 fold enrichment (6-mer frequency, TF over GST control)","3.54 fold enrichment (6-mer frequency, TF over GST control)","1.39 fold enrichment (6-mer frequency, TF over GST control)","3.76 fold enrichment (6-mer frequency, TF over GST control)"
AGCTAC,"1.23 fold enrichment (6-mer frequency, TF over GST control)","1.21 fold enrichment (6-mer frequency, TF over GST control)","1.04 fold enrichment (6-mer frequency, TF over GST control)","1.21 fold enrichment (6-mer frequency, TF over GST control)","1.12 fold enrichment (6-mer frequency, TF over GST control)","1.25 fold enrichment (6-mer frequency, TF over GST control)","1.03 fold enrichment (6-mer frequency, TF over GST control)","1.34 fold enrichment (6-mer frequency, TF over GST control)","1.04 fold enrichment (6-mer frequency, TF over GST control)","1.21 fold enrichment (6-mer frequency, TF over GST control)"
CTGCTT,"1.8 fold enrichment (6-mer frequency, TF over GST control)","1.66 fold enrichment (6-mer frequency, TF over GST control)","1.53 fold enrichment (6-mer frequency, TF over GST control)","1.8 fold enrichment (6-mer frequency, TF over GST control)","1.68 fold enrichment (6-mer frequency, TF over GST control)","1.88 fold enrichment (6-mer frequency, TF over GST control)","1.93 fold enrichment (6-mer frequency, TF over GST control)","1.28 fold enrichment (6-mer frequency, TF over GST control)","1.69 fold enrichment (6-mer frequency, TF over GST control)","1.73 fold enrichment (6-mer frequency, TF over GST control)"
TAATAA,"1.13 fold enrichment (6-mer frequency, TF over GST control)","1.22 fold enrichment (6-mer frequency, TF over GST control)","1.76 fold enrichment (6-mer frequency, TF over GST control)","1.17 fold enrichment (6-mer frequency, TF over GST control)","1.21 fold enrichment (6-mer frequency, TF over GST control)","1.06 fold enrichment (6-mer frequency, TF over GST control)","1.17 fold enrichment (6-mer frequency, TF over GST control)","1.21 fold enrichment (6-mer frequency, TF over GST control)","2.43 fold enrichment (6-mer frequency, TF over GST control)","1.12 fold enrichment (6-mer frequency, TF over GST control)"
TATCCG,"4.84 fold enrichment (6-mer frequency, TF over GST control)","2.85 fold enrichment (6-mer frequency, TF over GST control)","1.54 fold enrichment (6-mer frequency, TF over GST control)","2.38 fold enrichment (6-mer frequency, TF over GST control)","2.2 fold enrichment (6-mer frequency, TF over GST control)","2.29 fold enrichment (6-mer frequency, TF over GST control)","2.68 fold enrichment (6-mer frequency, TF over GST control)","2.33 fold enrichment (6-mer frequency, TF over GST control)","1.95 fold enrichment (6-mer frequency, TF over GST control)","2.72 fold enrichment (6-mer frequency, TF over GST control)"
